Screening data (PubChem BioAssay)
This excerpt belongs to a sample that is enriched for hits.
RmlCD inh 1536: inhibitors of Mycobacterium tuberculosis RmlC and RmlD coupled enzymes. hit rate 0.03% among 160,000. RmlC+RmlD coupled enzyme assay, percent inhibition; primary screen in compound mixtures. inhibition, % at 3.6 µM. P9WH09+P9WH11; in the data active = inhibition mostly above about 34%, no sharp cut-off; inconclusive = no clear call, values can overlap the other calls; inactive = mostly below about 22%
Target sequence (P9WH09 whole entry, looked up): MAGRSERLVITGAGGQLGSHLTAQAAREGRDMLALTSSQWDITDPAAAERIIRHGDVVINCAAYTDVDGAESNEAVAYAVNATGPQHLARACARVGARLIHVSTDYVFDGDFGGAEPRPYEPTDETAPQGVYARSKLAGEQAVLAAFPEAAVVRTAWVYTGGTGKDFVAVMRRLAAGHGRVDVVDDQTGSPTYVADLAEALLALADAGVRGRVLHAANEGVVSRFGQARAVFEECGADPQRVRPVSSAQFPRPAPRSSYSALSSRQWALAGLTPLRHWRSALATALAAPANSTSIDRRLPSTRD
Target sequence (P9WH11 whole entry, looked up): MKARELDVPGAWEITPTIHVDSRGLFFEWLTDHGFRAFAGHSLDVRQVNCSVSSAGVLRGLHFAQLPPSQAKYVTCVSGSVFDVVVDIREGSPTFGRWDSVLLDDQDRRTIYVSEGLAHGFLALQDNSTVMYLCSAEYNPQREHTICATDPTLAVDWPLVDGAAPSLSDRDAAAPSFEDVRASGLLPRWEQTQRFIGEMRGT
YopH inh: YopH (Yersinia) phosphatase inhibition; fluorescence Ex485/Em525; hit rate 0.16% among 140,000; inhibition, % (concentration not given with the values); in the data active = inhibition above about 50%
* = called active by the depositor; ? = inconclusive; . = no result given.

SMILES | RmlCD inh 1536 | YopH inh
CC(=O)Nc1nonc1-c1nc2ccccc2n1CCC(C)C | -12 | -39
CCN(CC)c1ccc(/C=N/Nc2ccccc2)c(O)c1 | . | 51*
Fc1ccc(-c2csc3[n+]2CCS3)cc1 | . | -9
O=C(NC(NC(=O)c1ccccc1)c1ccccc1)c1ccccc1 | -12 | 0
CCCn1c(=O)c(C(=O)OCC)c(O)c2cc(Br)ccc21 | 11 | .
CC(C)CCc1noc(CN(CC2CCC2)CC2CCCO2)n1 (stereo not drawn) | 14 | .
COc1ccc(-n2c(C)nc(N)c2C(=O)c2ccccc2)cc1 | 11 | .
COc1ccc(NCc2ccc([N+](=O)[O-])s2)c(OC)c1 | -10 | 76*
O=C(NN=c1c(=O)c2ccccc2c1=O)c1ccccc1 | 2 | 68*
O=C(/C=C/c1cccc([N+](=O)[O-])c1)NCCN1CCOCC1 | 2 | -26
N#Cc1cn(Cc2ccccc2)c2ccccc12 | 3 | 0
CCOc1ccc(/C(O)=C2/C(=O)C(=O)N(CC3CCCO3)C2c2cccs2)cc1 (stereo not drawn) | 2 | -23
O=C(c1cc2ccccc2o1)N1CCN=C1SCc1cccnc1 | . | -15
Cc1cccn2c(=O)c3cc(C(=O)NC(C)C)c(=N)n(Cc4ccncc4)c3nc12 | 6 | -34
O=C1C=C(NCCN2CCOCC2)C(=O)c2cnccc21 | . | 101*
COc1ccccc1-c1c(C)oc2c(CN3CCN(C)CC3)c(O)ccc2c1=O | . | -36
CCOc1cc(CNc2ccc(N3CCCC3)cc2)cc(Cl)c1OC | . | 74*
O=C(C[n+]1ccn(CCCNP2(=O)C=C(c3ccccc3)OC(c3ccccc3)=C2)c1)c1cccs1 | -5 | .
O=C(CN1CCCC1)N1CCCc2c1c(=O)oc1ccc(OCc3ccccc3)cc21 | -8 | -37
COc1ccccc1NC(=O)N1CCC(C(=O)c2ccc(F)cc2)CC1 | -7 | 56*
COc1cc(/C=C(/Sc2nnc(-c3ccc(F)cc3)o2)C(=O)O)ccc1OC(F)F | 1 | .
Cc1cc2ccccc2c(=O)[nH]1 | 6 | -13
O=C(O)c1ccc(S(=O)(=O)Nc2cccc(CP(=O)(c3ccccc3)c3ccccc3)c2)cc1 | -1 | .
CCc1cc[n+](C2=C([O-])c3ccccc3C(=O)/C2=N\S(=O)(=O)c2cccs2)cc1 | 4 | 69*
COc1ccc(/C=N/NC(=O)CCn2cnc(-c3ccccc3)c2-c2ccccc2)cc1OC | 6 | -5
SMILES | RmlCD inh 1536 | YopH inh
Cc1ccc(S(=O)(=O)NC(CC(C)C)C(=O)Oc2ccc3c4c(c(=O)oc3c2)CCC4)cc1 (stereo not drawn) | 7 | -19
O=C(NCC1CCCO1)c1coc2nc3ccccc3nc12 (stereo not drawn) | -5 | -24
COCCCNC(=O)CC(NS(=O)(=O)c1ccc(F)cc1)c1ccc(OC)cc1 (stereo not drawn) | -8 | 68*
COC(=O)CC1C(=O)NCCN1C(=O)CSc1nc2ccccc2s1 (stereo not drawn) | 4 | .
Nc1cc2nsnc2cc1Br | -4 | 100*
CC1=C(C)CC2(SC1)C(=O)N(c1ccccc1)N=C2N (stereo not drawn) | 8 | .
Fc1cccc(Cc2noc(CN3CCCCC3c3ccccn3)n2)c1 (stereo not drawn) | 3 | .
CCC(=O)Nc1nonc1-c1nc2ccccc2n1CCC(C)C | -6 | 57*
Cc1ccccc1Nc1cc2ccccc2c(=O)[nH]1 | -10 | 101*
CC1CN(S(=O)(=O)c2cccc(C(=O)OCc3cc(=O)oc4cc(O)ccc34)c2)CC(C)O1 (stereo not drawn) | 64* | 1
O=c1[nH]c(Nc2ccc(F)cc2)cc2ccccc12 | -1 | 90*
CCn1c(-c2cc(OC)c(OC)c(OC)c2)n[nH]c1=S | . | 96*
O=C(CN1CCC(NC(=O)Nc2ccccc2-c2ccccc2)CC1)NCc1ccco1 | 10 | -17
Cc1ccc(S(=O)(=O)N2CCOCC2)cc1NC(=O)COC(=O)c1cc(=O)c2ccccc2o1 | 3 | -15
CCC(=O)Oc1ccc2c(C)c(Cl)c(=O)oc2c1 | 43* | -32
CCOC(=O)c1sc(Nc2ccccc2)nc1C | . | -19
COc1ccc2c(c1)CCc1cc(C(=O)N3CCN(c4ccc(N5CCOCC5)nn4)CC3)sc1-2 | -19 | 76*
CC1=NN(C(=O)c2ccc(Cn3ccc([N+](=O)[O-])n3)cc2)C(O)(C(F)(F)F)C1 (stereo not drawn) | -12 | -28
O=C1CCCC2=C1C1(O)C(=O)c3ccccc3C1(O)O2 (stereo not drawn) | 10 | 99*
COc1ccc(C2=Nc3cccc4cccc(c34)N2)cc1 | 1 | -21
COc1ccc(NC(=O)C2CC(=O)N/C(=N/NC(=O)c3ccc(Cl)cc3)S2)cc1 (stereo not drawn) | 7 | .
COc1ccc(-c2cc(=NC(CC(C)C)C(=O)O)c3cc(C)ccc3o2)cc1 (stereo not drawn) | -9 | -10
COc1cccc(-c2[nH]nc3c2C(c2ccoc2)C(C#N)=C(N)O3)c1 (stereo not drawn) | 1 | -3
COc1ccc(/C=N/NC(=O)c2[nH]ncc2Br)c(OC)c1 | 5 | -31
CSc1ccc(S(=O)(=O)Nc2ccc(OCC(=O)N3CCOCC3)cc2)cc1 | 7 | .
SMILES | RmlCD inh 1536 | YopH inh
CC(C)(C)c1cc(OC(=O)c2ccccc2F)ccc1O | 0 | .
CCOc1ccc(-c2nnc3ccc(SCC(=O)Nc4nc5ccccc5s4)nn23)cc1 | 4 | 65*
COc1cc(CNc2ccc(N3CCCC3)cc2)cc(Cl)c1OC | 2 | .
O=C(c1ccc(Cl)cc1)[C@@H]1[C@@H]2C(=O)N(c3ccc(Cl)cc3)C(=O)[C@@H]2C2c3ccccc3C=NN21 (stereo partly drawn) | 4 | -14
Cc1c(Cl)c(=O)oc2cc(OC(C)C)ccc12 | . | -15
CCCNc1nc2c(c(=O)[nH]c(=O)n2C)n1Cc1ccc(F)cc1 | . | 60*
COc1ccc(-n2c(NC(=O)c3ccco3)c(C#N)c3nc4ccccc4nc32)cc1 | 7 | 90*
CCn1nnnc1-c1ccc(OC)c(S(=O)(=O)Nc2ccc(C(=O)OC)cc2)c1 | 0 | -7
O=C(c1ccco1)[C@@H]1[C@@H]2C(=O)N(c3ccc(Br)cc3)C(=O)[C@@H]2C2c3ccccc3C=CN21 (stereo partly drawn) | . | 88*
Cc1ccc(C(=O)N(Cc2cccnc2)Cc2cc3cc(C)ccc3n3nnnc23)cc1 | 7 | .
C=CCNC(=O)CC(=O)N/N=C/c1cccc(C)c1 | . | 4
Oc1ccc2ccccc2c1C=NC12CN3CCN(CN(C3)C1)C2 | 7 | 82*
COc1ccc(C2CC(c3ccccc3)=NN2C(=O)COC(=O)c2cc(S(=O)(=O)N3CCOCC3)ccc2F)cc1 (stereo not drawn) | 10 | -23
COc1c(OC2OC(C(=O)O)C(O)C(O)C2O)cc(O)c2c(=O)cc(-c3ccccc3)oc12 (stereo not drawn) | . | -48
CCCCCCc1nc2ccccc2c(=O)n1NC(=O)c1c(O)c2c(n(CC(C)C)c1=O)CCCC2 | 7 | 5
CC(C)(C)c1cc(OC(=O)c2ccncc2)ccc1O | . | 57*
COc1ccc(CCN2C(=O)c3ccncc3C2=O)cc1OC | 22 | 51*
CNC(=O)c1cc2c(s1)-c1ccccc1CC2 | 57* | .
CC(C(=O)N1CCc2ccccc21)N1CCc2ccccc2C1 (stereo not drawn) | . | -2
O=C(O)CCCNc1cc(N2CCC3(CC2)OCCO3)c2noc3c2c1C(=O)c1ccccc1-3 | -11 | 9
CCCn1c2c(c(O)c(C(=O)Nc3nc4ccccc4s3)c1=O)CCCC2 | 1 | .
O=c1cc(CN2CCN(c3ccccc3F)CC2)c2cc(O)c(-c3ccccc3)cc2o1 | . | 61*
Cc1cc(C(=O)OCC(=O)NC2CCS(=O)(=O)C2)c2ccccc2n1 (stereo not drawn) | 6 | .
CCN(CC)S(=O)(=O)c1ccc(NC(=O)C2CCCN(C(=O)c3ccc(Cl)cc3)C2)cc1 (stereo not drawn) | 6 | -37
CC(C)C[C@H](NC(=O)c1[nH]cnc1C(=O)Nc1ccccc1)C(=O)OC(C)(C)C | -6 | .
Cc1ccccc1CNC(=O)c1ccc(CSCc2ccccc2)cc1 | 10 | -20
CCOC(=O)CNc1c(-c2ccc(F)cc2)nc2cnccn12 | 51* | -18
CCCOc1ccc2oc(=O)c3c(c2c1)CCCN3C(=O)CN1CCCC(C(=O)OCC)C1 (stereo not drawn) | 19 | -9
